For six compounds, max response and Potency results are on record in PubChem BioAssay (NCATS).

Inconclusive results are not listed. Values without a mark were called inactive. The source made the active and inactive calls. Calls come from the whole dose curve; as a rule, active = well fitted curve in the direction sought with a large enough effect; inconclusive = small, poorly fitted or top-dose-only effect, or another doubt; inactive = no such curve, though single readings can be large or run the other way.
% is set by controls: 0 for no effect and ±100 for the full control effect; potency is the fitted concentration of half-maximal effect.

This assay is described as follows: qHTS Assay for Identifying Gametocytocidal Compounds (AID 743244).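 For max response: actives lower the fluorescent signal which means gametocytes are killed.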 The note with it: P. falciparum 3D7 stage III-V gametocytes, alamarBlue, 72 h; max response: hits give low values. In short, it runs like this: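 Fluorescence at Ex 525/Em 598 nm, recorded 24 h after alamarBlue addition, reports residual metabolic activity of 3D7 gametocytes (stages III–V) following 72 h compound exposure at 37 °C, 5% CO2.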
For `CNc1cc(OC)c(C(=O)N[C@H]2CCN(Cc3ccccc3)[C@H]2C)cc1Cl`, the max response is -16.8%.

As to `CCC(=O)NCCC1CCc2ccc3c(c21)CCO3` (stereo unspecified), the max response is 12.4%.

As for `CCCCCCCCCCCCCCCC(=O)OCC(COC(=O)CCCCCCCCCCCCCCC)OC(=O)CCCCCCCCCCCCCCC`, the max response was 4.37%.

Turning to `CCCCCCCCCCCCCC[n+]1ccc(C)cc1`, the Potency was 7.94 µM (active).

For the compound `CC[C@@H](C(=O)[C@@H](C)[C@@H](O)[C@H](C)CCc1ccc(C)c(O)c1C(=O)O)[C@H]1O[C@](CC)([C@H]2CC[C@](O)(CC)[C@H](C)O2)C[C@@H]1C`, the Potency is 7.08 µM (active).

On to `C[C@@H]1CCC2[C@@H](C)[C@@H](O)O[C@@H]3O[C@@]4(C)CC[C@@H]1[C@@]23OO4` (stereo partly specified), for which the Potency was 0.0469 µM (active).
